# Assay results as given in PubChem BioAssay (EPA / NIEHS).
# Records with an inconclusive call do not appear. The source made the active and inactive calls. Rule for the calls: active = hit-call score of the fitted dose curve at least 0.9, where 1 is the maximum; inconclusive = response in the unintended direction; inactive = score below 0.9.
# Tested on: turtle Thyroid Hormone Receptor, alpha (TRa), gene 101949057
# Experiment: ATG_trTRa_XSP1: Attagene TRANS-FACTORIAL Multi-Species (XSP1) HepG2 Assay for turtle Thyroid Hormone Receptor, alpha (TRa) (AID 2283806)
# Experimental: ATG_XSP1_multi-species_TRANS is a cell-based, multiplexed assay created by modifying the existing Attagene TRANS-FACTORIAL system to include a panel of nuclear receptors from some or all the following species: human (Homo sapiens), mouse (Mus musculus), frog (Xenopus laevis), zebrafish (Danio rerio), chicken (Gallus gallus), and turtle (Chrysemys picta). The ECOTOX-FACTORIAL format uses HepG2, a human liver cell line, with measurements taken at 24 hours after chemical dosing in a 24-well plate. Xsp1 included 3 nM 6-alpha-fluorotestosterone to partially stimulate the androgen receptor.ATG_trTRa_XSP1 is one of 29 assay components measured or calculated from the ATG_XSP1_multi-species_TRANS assay. It is designed to make measurements of mRNA induction, a form of inducible reporter, as detected with fluorescence intensity signals by Reverse transcription polymerase chain reaction (RT-PCR) and Capillary electrophoresis technology.The assay endpoint ATG_trTRa_XSP1 was analyzed in the positive analysis fitting direction relative to DMSO as the negative control and baseline of activity. Using a type of inducible reporter, measures of mRNA for gain-of-signal activity can be used to understand the reporter gene at the transcription factor-level as they relate to the gene TR. Furthermore, this assay endpoint can be referred to as a primary readout, because this assay has produced multiple assay endpoints where this one serves a reporter gene function. To generalize the intended target to other relatable targets, this assay endpoint is annotated to the nuclear receptor intended target family, where the subfamily is non-steroidal.
# Human liver HepG2 cells are transiently transfected with multiple reporter transcription units (MRTUs) in 6-well plates using FuGene 6 reagent (Roche; 3 ml FuGene/1 mg DNA). The MRTU constructs are regulated by a cis-regulating element (promoter). […] A major difference between the CIS and TRANS system is that in CIS activities of endogenous TFs are measured, whereas the TRANS assay evaluates changes in activities of exogenous, chimeric NR-Gal4 proteins. […] At the end of 24 hour incubation, total RNA was isolated using TriZol reagent (Invitrogen). The isolated RNA is then reverse-transcribed using oligo(dT) primer and Mo-MLV reverse transcriptase (Invitrogen) with DNAse I (Ambion) treatment for 30 min. The one-tenth of the produced cDNA was amplified by PCR using Taq DNA polymerase (Invitrogen) and two reporter sequence-specific primers. The PCR products were fluorescently labeled by primer extension with 6-arboxyfluorescein (6-FAM) 5'-labeled reporter sequence-specific primer (2 min at 95 C, 20 s at 68 C and 10 min at 72 C) and these products were digested with 5U of HpaI (New England Biolabs) for 2h at 37 C. The fragments were purified using Qiaquick PCR columns (Qiagen), analyzed on an ABI 3130xL genetic analyzer (Applied Biosystems) with peak positions identified by using a set of X-rhodamine (ROX)-labeled MapMarker1000 molecular weight standards (BioVentures). The raw capillary electrophoresis data was processed using Attagraph software (Attagene).
SMILES,outcome,AC50
CO/C=C(/C(=O)OC)c1ccccc1Oc1cc(Oc2ccccc2C#N)ncn1,inactive,–
CON(C)C(=O)Nc1ccc(Cl)c(Cl)c1,inactive,–
CCCN(CCC)c1c([N+](=O)[O-])cc(S(N)(=O)=O)cc1[N+](=O)[O-],–,8.29 µM (active)
CC(C)(C)c1ccc(CSc2cnn(C(C)(C)C)c(=O)c2Cl)cc1,inactive,–
CCCCNC(=O)OCC#CI,inactive,–
COP(=S)(OC)Oc1nc(Cl)c(Cl)cc1Cl,inactive,–
C=CC1(C)OC(=O)N(c2cc(Cl)cc(Cl)c2)C1=O (stereo not drawn),–,134 µM (active)
CC(C)Oc1cc(-n2nc(C(C)(C)C)oc2=O)c(Cl)cc1Cl,inactive,–
CCCCOC(=O)c1ccccc1C(=O)OCCCC,inactive,–
CCCCC(CC)COC(=O)c1ccccc1C(=O)OCC(CC)CCCC (stereo not drawn),–,47.8 µM (active)
C#CCOS(=O)OC1CCCCC1Oc1ccc(C(C)(C)C)cc1 (stereo not drawn),inactive,–
CCCC1COC(Cn2cncn2)(c2ccc(Cl)cc2Cl)O1 (stereo not drawn),inactive,–
COC(=O)N(OC)c1ccccc1COc1ccn(-c2ccc(Cl)cc2)n1,inactive,–
